In PubChem BioAssay (Tox21):
Results filed as inconclusive are left out. Some structures have more than one record in an assay (separate samples or runs), and their calls can disagree. Activity calls are given as the source filed them. Unless noted, calls follow the shape of the dose curve; as a rule, active = well fitted curve in the direction sought with a large enough effect in the repeat runs; inconclusive = weak or mixed curves; inactive = no such curve, though single readings can be large; an effect the other way counts as inactive or inconclusive.

Legend:
[1] = qHTS assay to identify small molecule antagonists of the glucocorticoid receptor (GR) signaling pathway - cell viability counter screen (AID 720693); also: nearly all actives have a fitted effect of over 55% in size
[2] = qHTS assay for identifying genotoxic compounds that show differential cytotoxicity against isogenic chicken DT40 cell lines with known DNA damage response pathways - wild type cell line (AID 743012); also: nearly all actives have a fitted effect of over 60% in size; also: potency is read from the fitted curve at half-maximal effect
Method in brief: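 CellTiter-Glo luminescence readout of viability in wild type DT40 cells after 40 h compound exposure at 37 C/5% CO2; 300 cells/well; reagent incubated 30 min at room temperature before reading.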

[3] = qHTS assay for identifying genotoxic compounds that show differential cytotoxicity against isogenic chicken DT40 cell lines with known DNA damage response pathways - Rev3 mutant cell line (AID 743014); also: nearly all actives have a fitted effect of over 55% in size; also: potency is read from the fitted curve at half-maximal effect
[4] = qHTS assay to identify small molecule antagonists of the androgen receptor (AR) signaling pathway - cell viability counter screen (AID 743033; also: nearly all actives have a fitted effect of over 45% in size)
[5] = biological target: Androgen receptor (Homo sapiens) (UniProt P10275); test: qHTS assay to identify small molecule antagonists of the androgen receptor (AR) signaling pathway (AID 743035; active = well fitted inhibition curve with a large enough effect in the signal ratio in the repeat runs, not every such curve was filed as active; the % refers to the signal ratio)
Chain of Androgen receptor (Homo sapiens) (P10275 whole entry, looked up): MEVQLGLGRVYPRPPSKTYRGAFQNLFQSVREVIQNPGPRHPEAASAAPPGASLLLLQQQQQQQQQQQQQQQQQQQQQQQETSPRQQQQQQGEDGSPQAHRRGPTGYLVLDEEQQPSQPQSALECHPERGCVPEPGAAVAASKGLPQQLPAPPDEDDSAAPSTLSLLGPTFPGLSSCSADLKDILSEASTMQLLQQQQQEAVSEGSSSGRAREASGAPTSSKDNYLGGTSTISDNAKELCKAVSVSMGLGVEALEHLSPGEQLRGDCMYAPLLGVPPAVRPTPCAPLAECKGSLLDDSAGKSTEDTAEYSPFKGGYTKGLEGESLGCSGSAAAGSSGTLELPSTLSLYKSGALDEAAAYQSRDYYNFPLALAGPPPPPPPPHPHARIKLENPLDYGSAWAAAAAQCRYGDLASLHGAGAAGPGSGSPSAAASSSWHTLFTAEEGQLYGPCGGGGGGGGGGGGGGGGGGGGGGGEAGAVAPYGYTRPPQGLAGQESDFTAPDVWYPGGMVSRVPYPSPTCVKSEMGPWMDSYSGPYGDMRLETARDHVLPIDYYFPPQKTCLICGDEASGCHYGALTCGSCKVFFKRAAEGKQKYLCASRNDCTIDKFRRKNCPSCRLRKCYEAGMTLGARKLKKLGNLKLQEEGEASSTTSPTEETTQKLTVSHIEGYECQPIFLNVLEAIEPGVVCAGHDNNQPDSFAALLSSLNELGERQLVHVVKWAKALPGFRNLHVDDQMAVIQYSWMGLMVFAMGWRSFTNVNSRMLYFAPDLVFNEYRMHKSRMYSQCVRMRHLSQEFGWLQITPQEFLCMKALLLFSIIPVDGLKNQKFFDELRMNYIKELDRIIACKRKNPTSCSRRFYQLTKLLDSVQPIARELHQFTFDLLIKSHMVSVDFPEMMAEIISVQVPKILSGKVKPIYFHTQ
Method in brief: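 AR-bla HEK293 reporter cells; 4 h settle at 37C/5% CO2; compound + R1881 agonist, 16 h at 37C; LiveBLAzer B/G FRET substrate 2 h RT; fluorescence intensity read. qHTS format.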

[6] = biological target: Androgen receptor (Homo sapiens) (UniProt P10275); test: qHTS assay to identify small molecule agonists of the androgen receptor (AR) signaling pathway (AID 743036; active = well fitted activation curve with a large enough effect in the signal ratio in the repeat runs, with a control signal flat, not every such curve was filed as active; the % refers to the signal ratio)
Method in brief: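 Following a 4 h settling period, AR-UAS-bla HEK293 cells were dosed with compounds for 16 h at 37C. A 2 h room-temperature incubation with LiveBLAzer B/G FRET substrate preceded the fluorescence measurement.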

[7] = biological target: Androgen receptor (Homo sapiens) (UniProt P10275); test: qHTS assay to identify small molecule agonists of the androgen receptor (AR) signaling pathway using the MDA cell line (AID 743040; also: nearly all actives have a fitted effect of over 20% in size)
Method in brief: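 Cell-based luciferase reporter: MDA-kb2, MMTV promoter (AR + GR response elements). 16 h compound exposure at 37C; ONE-Glo, 30 min RT, luminescence.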

[8] = qHTS assay to identify small molecule antagonists of the androgen receptor (AR) signaling pathway using the MDA cell line - cell viability counter screen (AID 743041; also: nearly all actives have a fitted effect of over 45% in size; also: potency is read from the fitted curve at half-maximal effect)
Method in brief: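 In this qHTS counter assay, fluorescence intensity after CellTiter-Fluor addition indicated viability of MDA-kb2 AR-luc cells given compounds and R1881 for 16 h at 37C.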

[9] = qHTS assay to identify small molecule antagonists of the thyroid receptor (TR) signaling pathway - cell viability counter screen (AID 743064); also: nearly all actives have a fitted effect of over 50% in size; also: potency is read from the fitted curve at half-maximal effect
Method in brief: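 CellTiter-Fluor readout, 30 min at 37 °C/5% CO2, following 23.5 h incubation of GH3.TRE-Luc cells with test compound and 1 nM T3 (final).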

[10] = qHTS assay to identify small molecule antagonists of the thyroid receptor (TR) signaling pathway (AID 743065); also: series mostly up to about 70 µM; nearly all actives have a fitted effect of over 55% in size
Method in brief: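 GH3.TRE-Luc rat pituitary cells carrying two TR response elements driving luciferase were plated for 4 h, given compound plus 1 nM T3 (final), and incubated 23.5 h at 37 C. ONE-Glo luminescence measured reporter inhibition; CellTiter-Fluor fluorescence tracked cytotoxicity.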

[11] = test system: thyroid hormone receptor (rat, GH3 cells); test: qHTS assay to identify small molecule agonists of the thyroid receptor (TR) signaling pathway (AID 743066; calls by dose curve)
[12] = biological target: Estrogen receptor (Homo sapiens) (UniProt P03372); test: qHTS assay to identify small molecule antagonists of the estrogen receptor alpha (ER-alpha) signaling pathway (AID 743069; active = well fitted curve in the direction sought with a large enough effect in the signal ratio in the repeat runs, not every such curve was filed as active; the % refers to the signal ratio)
Chain of Estrogen receptor (Homo sapiens) (P03372 whole entry, looked up): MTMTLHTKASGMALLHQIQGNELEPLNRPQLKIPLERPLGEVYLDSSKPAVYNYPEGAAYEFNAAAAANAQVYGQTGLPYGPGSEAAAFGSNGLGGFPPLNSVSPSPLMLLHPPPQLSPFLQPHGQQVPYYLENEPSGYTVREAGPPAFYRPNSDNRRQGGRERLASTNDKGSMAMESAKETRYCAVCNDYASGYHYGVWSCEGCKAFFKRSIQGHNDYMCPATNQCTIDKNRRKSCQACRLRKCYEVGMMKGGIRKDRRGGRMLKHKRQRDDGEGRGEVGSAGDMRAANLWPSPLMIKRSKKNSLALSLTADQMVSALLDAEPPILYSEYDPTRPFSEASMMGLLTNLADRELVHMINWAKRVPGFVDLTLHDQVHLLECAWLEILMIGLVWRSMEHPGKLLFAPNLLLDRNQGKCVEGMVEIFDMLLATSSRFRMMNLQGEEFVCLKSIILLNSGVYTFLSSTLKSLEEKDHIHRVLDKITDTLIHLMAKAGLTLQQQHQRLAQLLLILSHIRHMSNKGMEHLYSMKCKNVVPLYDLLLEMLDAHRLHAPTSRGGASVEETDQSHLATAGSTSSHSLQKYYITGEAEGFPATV
Method in brief: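 A 17beta-estradiol challenge was applied right after compound transfer to ER-alpha-UAS-bla HEK293 cells previously kept in charcoal-stripped serum. Plates stood 18 hr at 37C and 5% CO2; fluorescence was read following 2 hr FRET substrate loading at room temperature.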

[13] = qHTS assay to identify small molecule antagonists of the estrogen receptor alpha (ER-alpha) signaling pathway - cell viability counter screen (AID 743074; calls by dose curve;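 also: HEK293 cells carrying ER-alpha-UAS-bla reporter stimulated with 17beta-estradiol; nearly all actives have a fitted effect of over 45% in size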)
[14] = biological target: Estrogen receptor (Homo sapiens) (UniProt P03372); test: qHTS assay to identify small molecule agonists of the estrogen receptor alpha (ER-alpha) signaling pathway (AID 743075; calls by dose curve;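 also: HEK293 GripTite cells with ER-alpha and UAS-driven beta-lactamase reporter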; also: potency is read from the fitted curve at half-maximal effect)
[15] = biological target: Estrogen receptor (Homo sapiens) (UniProt P03372); test: qHTS assay to identify small molecule agonists of the estrogen receptor alpha (ER-alpha) signaling pathway using the BG1 cell line (AID 743079); also: nearly all actives have a fitted effect of over 20% in size; also: potency is read from the fitted curve at half-maximal effect
[16] = qHTS assay to identify small molecule antagonists of the estrogen receptor alpha (ER-alpha) signaling pathway using the BG1 cell line (AID 743080; calls by dose curve;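 also: BG1 cells stimulated with 17beta-estradiol alongside compound; series mostly up to about 70 µM; nearly all actives have a fitted effect of over 25% in size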)
Method in brief: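 BG1-Luc-4E2 cells (endogenous full-length ER-alpha, stable 4×ERE-luciferase) were starved 5 days in phenol-red-free medium with 10% charcoal-stripped FBS, plated 24 h, then given compound plus 17beta-estradiol for 21.5 h at 37 C; ONE-Glo luminescence read after 30 min.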

[17] = qHTS assay to identify small molecule antagonists of the estrogen receptor alpha (ER-alpha) signaling pathway using the BG1 cell line - cell viability counter screen (AID 743081);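 also: compound given together with 17beta-estradiol as the ER stimulus; nearly all actives have a fitted effect of over 45% in size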; also: potency is read from the fitted curve at half-maximal effect
Aromatase (Homo sapiens) = Aromatase (Homo sapiens) (UniProt P11511); test: qHTS assay to identify aromatase inhibitors (AID 743083); also: series mostly up to about 70 µM; nearly all actives have a fitted effect of over 55% in size
Chain of Aromatase (Homo sapiens) (P11511 whole entry, looked up): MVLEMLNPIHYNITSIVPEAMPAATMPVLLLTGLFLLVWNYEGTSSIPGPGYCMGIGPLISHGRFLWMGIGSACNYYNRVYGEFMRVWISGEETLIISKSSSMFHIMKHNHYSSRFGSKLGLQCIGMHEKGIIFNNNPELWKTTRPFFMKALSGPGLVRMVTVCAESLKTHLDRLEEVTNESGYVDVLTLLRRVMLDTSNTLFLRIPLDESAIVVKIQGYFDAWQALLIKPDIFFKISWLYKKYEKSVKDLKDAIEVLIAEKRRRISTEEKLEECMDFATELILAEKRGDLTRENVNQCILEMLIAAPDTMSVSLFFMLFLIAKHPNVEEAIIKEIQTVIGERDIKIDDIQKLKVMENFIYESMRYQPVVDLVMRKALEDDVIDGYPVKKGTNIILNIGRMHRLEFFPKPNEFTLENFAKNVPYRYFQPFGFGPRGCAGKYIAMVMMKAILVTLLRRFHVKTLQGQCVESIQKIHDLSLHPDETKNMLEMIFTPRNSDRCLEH

[18] = qHTS assay to identify aromatase inhibitors - cell viability counter screen (AID 743084); also: potency is read from the fitted curve at half-maximal effect
[19] = qHTS assay for identifying genotoxic compounds that show differential cytotoxicity against isogenic chicken DT40 cell lines with known DNA damage response pathways - Rad54/Ku70 mutant cell line (AID 743015); also: nearly all actives have a fitted effect of over 60% in size; also: potency is read from the fitted curve at half-maximal effect
% is scaled to controls: 0 for no effect and ±100 for the full control effect.

OCC1CCC(CO)CC1 (stereo not drawn)
inactive: outcome [1] | Potency [2] | Potency [3] | outcome [4] | outcome [5] | outcome [6] | Potency [7] | Potency [8] | Potency [9] | Potency [10] | outcome [11] | outcome [12] | outcome [13] | Potency [14] | Potency [15] | outcome [16] | Potency [17] | outcome (Aromatase (Homo sapiens)) | Potency [18]

CO/N=C(/C(=O)N[C@@H]1C(=O)N2C(C(=O)[O-])=C(C[n+]3ccn4ncccc43)CS[C@H]12)c1nsc(N)n1
inactive: outcome [1] | Potency [2] | Potency [3] | Potency [19] | outcome [12] | outcome [13] | Potency [14] | Potency [15] | outcome [16] | Potency [17] | outcome (Aromatase (Homo sapiens)) | Potency [18]

CC(C)(C)NC[C@H](O)COc1cccc2c1CCCC2=O
inactive: outcome [1] | Potency [2] | Potency [3] | Potency [19] | Potency [8] | Potency [9] | Potency [10] | outcome [11] | outcome [12] | outcome [13] | Potency [14] | Potency [15] | outcome [16] | Potency [17] | outcome (Aromatase (Homo sapiens)) | Potency [18]

CC1OCCC1=O (stereo not drawn)
inactive: outcome [1] | Potency [2] | Potency [3] | Potency [19] | Potency [9] | Potency [10] | outcome [11] | outcome [12] | outcome [13] | Potency [14] | Potency [15] | outcome [16] | Potency [17] | outcome (Aromatase (Homo sapiens)) | Potency [18]

CC(C)Nc1ccccc1
inactive: outcome [1] | Potency [2] | Potency [3] | Potency [19] | Potency [8] | Potency [9] | Potency [10] | outcome [11] | outcome [12] | outcome [13] | Potency [14] | Potency [15] | outcome [16] | Potency [17] | outcome (Aromatase (Homo sapiens)) | Potency [18]

CC(=O)O[C@@H]1CC2CCC1(C)C2(C)C (stereo partly drawn)
inactive: outcome [1] | Potency [2] | Potency [3] | outcome [4] | outcome [5] | outcome [6] | Potency [7] | Potency [8] | Potency [9] | outcome [13] | Potency [17] | outcome (Aromatase (Homo sapiens)) | Potency [18]

Cc1c(NC(=O)c2cccnc2)c(=O)n(-c2ccccc2)n1C
inactive: outcome [1] | Potency [2] | Potency [3] | Potency [19] | Potency [8] | Potency [10] | outcome [11] | outcome [12] | outcome [13] | Potency [14] | Potency [15] | outcome [16] | Potency [17] | outcome (Aromatase (Homo sapiens)) | Potency [18]

O=C1CCC(=O)N1Cl
inactive: outcome [1] | Potency [2] | Potency [3] | Potency [19] | Potency [8] | Potency [9] | Potency [10] | outcome [11] | outcome [12] | outcome [13] | Potency [14] | Potency [15] | outcome [16] | Potency [17] | outcome (Aromatase (Homo sapiens)) | Potency [18]

Cc1cc(C)c(C(=O)O)c(C)c1
inactive: outcome [1] | Potency [2] | Potency [3] | Potency [19] | Potency [8] | Potency [9] | Potency [10] | outcome [11] | outcome [12] | outcome [13] | Potency [14] | Potency [15] | outcome [16] | Potency [17] | outcome (Aromatase (Homo sapiens)) | Potency [18]

C[Si]1(C)O[Si](C)(C)O[Si](C)(C)O[Si](C)(C)O[Si](C)(C)O1
inactive: outcome [1] | Potency [2] | Potency [3] | Potency [19] | Potency [9] | Potency [10] | outcome [11] | outcome [12] | outcome [13] | Potency [14] | Potency [15] | outcome [16] | Potency [17] | outcome (Aromatase (Homo sapiens)) | Potency [18]

CCCCCC/C=C/C(=O)OC
inactive: outcome [1] | Potency [2] | Potency [3] | outcome [4] | Potency [8] | Potency [9] | Potency [10] | outcome [11] | outcome [13] | Potency [17] | outcome (Aromatase (Homo sapiens)) | Potency [18]

c1ccc(B(c2ccccc2)c2ccccc2)cc1
active: Potency [14] 30.9 µM [activator] | Potency [15] 34.3 µM
inactive: outcome [1] | Potency [2] | Potency [3] | outcome [4] | Potency [8] | Potency [9] | Potency [10] | outcome [11] | outcome [12] | outcome [13] | Potency [17] | outcome (Aromatase (Homo sapiens)) | Potency [18]

Cc1ccc(N)cc1S(=O)(=O)O
inactive: outcome [1] | Potency [2] | Potency [3] | outcome [4] | Potency [8] | Potency [9] | Potency [10] | outcome [11] | outcome [12] | outcome [13] | Potency [14] | Potency [15] | outcome [16] | Potency [17] | outcome (Aromatase (Homo sapiens)) | Potency [18]

COC(C)(OC)OC
inactive: outcome [1] | Potency [2] | Potency [3] | outcome [4] | outcome [5] | outcome [6] | Potency [7] | Potency [8] | Potency [9] | Potency [10] | outcome [11] | outcome [12] | Potency [14] | Potency [15] | outcome [16] | Potency [17] | outcome (Aromatase (Homo sapiens)) | Potency [18]

CC1(C)[C@H]2CC[C@](C)(C2)[C@H]1O
inactive: outcome [1] | Potency [2] | Potency [3] | Potency [19] | Potency [8] | Potency [9] | Potency [10] | outcome [11] | outcome [12] | outcome [13] | Potency [14] | Potency [15] | outcome [16] | Potency [17] | outcome (Aromatase (Homo sapiens)) | Potency [18]

O=S(=O)(O)c1ccc2c(N=Nc3ccc(S(=O)(=O)O)c4ccccc34)c(O)c(S(=O)(=O)O)cc2c1
active: Potency [8] 22.1 µM | Potency [9] 21.1 µM | Potency [17] 9.44 µM | Potency [18] 18.8 µM
inactive: outcome [1] | Potency [2] | Potency [3] | outcome [4] | viability change, negative = cytotoxic [8] -3.01% [at 8.47 µM] | activity change, negative = cytotoxic [9] -5.75% [at 8.44 µM] | activity, negative = inhibition [10] -4.92% [at 8.44 µM] | outcome [11] | outcome [13] | activity, negative = inhibition (Aromatase (Homo sapiens)) -13.1% [at 8.47 µM]

CCCCOCC(C)O (stereo not drawn)
inactive: outcome [1] | Potency [2] | Potency [3] | outcome [4] | Potency [8] | Potency [9] | Potency [10] | outcome [11] | outcome [12] | outcome [13] | Potency [14] | Potency [15] | outcome [16] | Potency [17] | outcome (Aromatase (Homo sapiens)) | Potency [18]

CC(Oc1cc(Cl)ccc1Cl)C(=O)O (stereo not drawn)
inactive: outcome [1] | Potency [2] | Potency [3] | outcome [4] | outcome [5] | Potency [7] | Potency [8] | Potency [9] | Potency [10] | outcome [11] | outcome [13] | Potency [17] | outcome (Aromatase (Homo sapiens))

Cc1ccc2c(c1)C(=O)c1ccccc1C2=O
inactive: outcome [1] | Potency [8] | Potency [9] | Potency [10] | outcome [11] | outcome [13] | Potency [14] | Potency [17] | outcome (Aromatase (Homo sapiens)) | Potency [18]
active: Potency [2] 48.4 µM | Potency [3] 54.3 µM | Potency [19] 60.9 µM | Potency [15] 34.2 µM

CCOC(=O)CC1(C)OCC(C)O1 (stereo not drawn)
inactive: outcome [1] | Potency [2] | Potency [3] | Potency [19] | Potency [8] | Potency [9] | Potency [10] | outcome [11] | outcome [12] | outcome [13] | Potency [14] | Potency [15] | outcome [16] | Potency [17] | outcome (Aromatase (Homo sapiens)) | Potency [18]

O=C(O)[C@H](O)c1ccccc1
inactive: outcome [1] | Potency [2] | Potency [3] | outcome [4] | Potency [8] | Potency [9] | Potency [10] | outcome [11] | outcome [12] | outcome [13] | Potency [14] | outcome [16] | Potency [17] | outcome (Aromatase (Homo sapiens)) | Potency [18]

c1ccc2c(CC3=NCCN3)cccc2c1
inactive: outcome [1] | Potency [2] | Potency [3] | outcome [4] | Potency [8] | Potency [9] | Potency [10] | outcome [11] | outcome [13] | outcome [16] | Potency [17] | outcome (Aromatase (Homo sapiens)) | Potency [18]

Cc1ccc(C(C)NC(=O)[C@@H](NC(=O)OC(C)C)C(C)C)cc1 (stereo partly drawn)
inactive: outcome [1] | Potency [2] | Potency [3] | Potency [19] | Potency [8] | Potency [9] | Potency [10] | outcome [11] | outcome [13] | Potency [17] | outcome (Aromatase (Homo sapiens)) | Potency [18]
